Screening results as filed in PubChem BioAssay.
Only some compounds are listed: those with a hit (about 3.4% of all), similar ones and a draw of the others.
MITF inh = blocks human microphthalmia-associated transcription factor | AID 1259374 | 650,000 compounds, 0.91% hits | O75030 | inhibition, % at 2.6 µM | AlphaScreen MITF homodimerization, bead proximity signal; in the data active = inhibition above about 50%
FBW7 activator = human FBW7 E3 ligase activation, primary screen. Q969H0. AlphaScreen FBW7–phospho-cyclin E peptide binding, activator screen. normalized activity (activation), % at 26.1 µM. 650,000 compounds, 0.13% hits. AID 1259310; in the data active = normalized activity above about 1.9%;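 note: purified mutant Fbw7 with reduced substrate affinity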
GPR151 ag = human GPR151 activation; PathHunter beta-arrestin GPR151 cells, luminescence; AID 1508602; Q8TDV0; activation, % at 11.2 µM; 650,000 compounds, 1% hits; in the data active = activation above about 4.9%
TEAD-YAP inh = TEAD-YAP interaction inhibition; HEK-TIYL cells, TEAD-Gal4/YAP UAS-luciferase luminescence; inhibition, % at 9.12 µM; 640,000 compounds, 1.4% hits; AID 1259422; in the data active = inhibition above about 32%
Hits are given with their value; . = inactive.

SMILES	MITF inh	FBW7 activator	GPR151 ag	TEAD-YAP inh
c1cnc(Nc2nc(NCCN3CCOCC3)c3ncn(-c4ccsc4)c3n2)cn1	.	.	.	66
Cc1cc(NC(=O)c2cnn3c(C(F)(F)F)cc(-c4cccs4)nc23)no1	.	.	.	.
Cc1nc(C)n(-c2ccc(Nc3cc(-c4nn(-c5ccc(C#N)cc5)cc4-c4ccccc4)ccn3)cc2)n1	.	.	.	42
O=C(Nc1ccccc1NC(=O)c1ccccn1)Nc1c(F)cccc1F	.	.	.	.
COc1ccc(-n2ncc3c(Nc4ccc(C)cc4C)ncnc32)cc1	.	.	.	.
CC1(C)Cc2c(cnn2-c2ccc(Cl)cc2)-c2nc3ccccc3nc21	.	.	.	.
CCN(CC)S(=O)(=O)c1cccc(C(=O)Nc2nc(COc3ccccc3)cs2)c1	.	.	.	32.3
O=C(NCc1ccccc1)c1cnc2sccn2c1=O	.	.	.	.
O=C(Nc1nnc(C23CC4CC(CC(C4)C2)C3)s1)c1ccccc1Cl	.	.	.	.
O=C(c1cnn2cccnc12)N1CCCC(c2ccnc3ncnn23)C1 (stereo unspecified)	.	.	.	.
c1ccc(-c2cc(NCc3ccco3)nc(-c3ccccn3)n2)nc1	111	.	.	59
CC(=O)c1ccc(NC(=O)c2csc3c2CCCCC3)cc1	.	.	.	.
Cc1cc(C)c(NS(=O)(=O)c2ccc(O)c(C(=O)O)c2)c(C)c1	.	.	.	.
Cc1cccc(C(=O)N[C@H](C(=O)Nc2nc3ccccc3[nH]2)C(C)C)c1	.	.	.	66
c1cncc(Nc2nc(NCCN3CCOCC3)c3ncn(C4CCCCC4)c3n2)c1	.	.	.	42
O=C(NC1CC1)c1ccc(-c2cc(NC3CC3)ncn2)cc1	.	.	.	.
Cc1nc2ncccn2c1-c1csc(Nc2cccc(Cl)c2C)n1	.	.	.	38
CC(C)n1cnc2c(NCc3nc4ccccc4[nH]3)nc(-c3csc4ccccc34)nc21	.	.	.	.
COc1cc(CC2(CCC(=O)NCC(C)Oc3cccnc3)CCC(=O)N2)ccc1F (stereo unspecified)	.	2.1	.	.
Cc1ccc2nc(-c3ccc(O)cc3)[nH]c2c1	.	.	.	44
Cc1c(C#N)c(NC(=O)CCl)n(Cc2ccco2)c1C	.	.	.	32.1
COCCNC(=O)c1ccc(Sc2ccc(C)cc2)c(N)c1	.	.	.	.
Cc1cnc(Nc2cccc(N(C)C)c2)nc1Nc1ccc(N2CCOCC2)cc1	.	.	.	65.8
COc1ccccc1N1CCN(c2ccc(-c3ccccc3)nn2)CC1	.	.	.	88
C=CCc1ccccc1C(=O)N/N=C/c1cccnc1	.	.	.	.
SMILES	MITF inh	FBW7 activator	GPR151 ag	TEAD-YAP inh
NNC(=O)/C(=C/c1cccs1)NC(=O)c1ccccc1	.	.	.	47
COc1ccc(S(=O)(=O)Nc2cc(OC)c(Cl)cc2OC)cc1	.	.	.	64
Cn1cc(-c2ncoc2-c2ccnc(Nc3ccc(N4CCOCC4)cc3)c2)cn1	.	.	.	.
COc1ccc(-c2c(C)oc3cc(O)ccc3c2=O)cc1	.	.	.	.
Clc1cccc(-c2cnn3c(NCc4cccs4)ccnc23)c1	.	.	.	.
c1ccc(OCCNc2ncnc3nc(Nc4cccnc4)[nH]c23)cc1	.	.	.	.
C=CCN1C(=O)C(O)(CC(=O)c2ccc(C)cc2C)c2cc(Br)ccc21 (stereo unspecified)	.	.	.	.
CCS(=O)(=O)N1CCN(Cc2cc(OC)ccc2OC)CC1	.	.	.	.
O=c1[nH]c2cc3ccccc3cc2nc1-c1ccccc1NCc1ccc(Br)cc1	.	.	.	.
O=C(NCCc1ccccc1)c1ccc2c(c1)NC(=O)c1ccccc1S2	.	.	.	53
Cc1cc(=O)[nH]c(N/N=C/c2ccc(O)c(O)c2O)n1	100	.	.	.
COC(=O)CN1C(=O)S/C(=C/c2ccc(Br)cc2)C1=O	.	.	.	.
Cc1ccc(N2C(=O)c3ccccc3C2O)nc1 (stereo unspecified)	.	.	.	78.0
COc1ccc(NS(=O)(=O)c2cc(C)ccc2OC)cc1OC	.	.	.	.
Cc1ccc(/C=C2/SC(=S)N(CCCCCC(=O)O)C2=O)o1	.	.	.	39
O=C(Oc1cccc(-c2cnc3ccccc3n2)c1)c1ccco1	.	.	.	42.9
Cc1cc(C(=O)CCl)c(C)n1CC1CCCO1 (stereo unspecified)	.	.	.	.
COC(=O)c1cc(CNC(=O)C2Cc3ccccc3O2)cc(NC(=O)c2cc(C)nn2C)c1 (stereo unspecified)	.	.	.	.
